Compound activity deposited in PubChem BioAssay by National Center for Advancing Translational Sciences (NCATS).
Rab9 prom act – Rab9 promoter activation. AID 485297. Potency, µM (titrated, usually from 9.22 µM), hits mostly activators. Huh7 Rab9 promoter-luciferase reporter, luminescence, 24 h. hit rate 2.8% among 320,000; note: nearly all actives have a fitted effect of over 60% in size
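Cells were plated at 1500 per well in reduced-serum medium with 10% FBS and left 2 h. Compound in DMSO was then added for 24 h at 37 °C. Reporter signal was read by luminescence after 10 min with luciferase detection reagent.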
Luc counter – counter-screen: inhibitors of Kinase-Glo firefly luciferase; Q27757; Kinase-Glo luciferase, ATP luminescence, 8 min; Potency, µM (top dose mostly 38.3 µM), actives largely listed as inhibitors; hit rate 0.28% among 200,000; AID 1379; note: nearly all actives have a fitted effect of over 60% in size
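Light output from Kinase-Glo luciferase with luciferin and 10 uM ATP in 50 mM imidazole pH 7.2, KCl, MgCl2, Tween 20, BSA; compound pin-delivered, 8-min ambient incubation, then luminescence read.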
FLuc counter – counter-screen for miR-21 project: firefly luciferase inhibitors or activators | purified FLuc, Km substrates, luminescence inhibition | hit rate 6.9% among 360,000 | Potency, µM (doses to about 57.5 µM), usual class: inhibitors; note: nearly all actives have a fitted effect of over 55% in size
Target sequence (P08659 whole entry, looked up): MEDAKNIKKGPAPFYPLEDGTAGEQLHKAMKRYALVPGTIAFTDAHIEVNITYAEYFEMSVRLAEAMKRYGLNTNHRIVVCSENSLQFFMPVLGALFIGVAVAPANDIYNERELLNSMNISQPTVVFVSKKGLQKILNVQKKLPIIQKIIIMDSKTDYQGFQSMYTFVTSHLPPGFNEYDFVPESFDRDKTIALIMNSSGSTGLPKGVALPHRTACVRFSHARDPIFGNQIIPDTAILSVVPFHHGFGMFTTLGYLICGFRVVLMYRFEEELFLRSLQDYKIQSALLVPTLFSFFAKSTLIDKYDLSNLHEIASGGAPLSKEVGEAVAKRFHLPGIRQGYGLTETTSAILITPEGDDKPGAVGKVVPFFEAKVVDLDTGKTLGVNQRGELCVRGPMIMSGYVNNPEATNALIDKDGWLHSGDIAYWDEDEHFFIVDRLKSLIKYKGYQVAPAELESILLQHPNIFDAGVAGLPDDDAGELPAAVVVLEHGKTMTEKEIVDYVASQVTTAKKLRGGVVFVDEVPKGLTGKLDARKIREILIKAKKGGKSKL
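Biochemical qHTS of compounds, final roughly 60 µM downward over six points, against 10 nM purified firefly luciferase using Km concentrations of substrates (10 uM D-luciferin, 10 uM ATP) in Tris acetate pH 7.5 buffer; luminescence output.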
NPC1 promoter act – activates the NPC1 promoter; Huh7 NPC1 promoter luciferase reporter, 24 h; AID 485313; Potency, µM (highest dose often 9.22 µM), hits mostly activators; hit rate 2.4% among 320,000; note: nearly all actives have a fitted effect of over 60% in size
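Stable NPC1-promoter luciferase Huh7 line; cpd (DMSO) 24 h, 37 °C, 5% CO2; Amplite luciferase reagent 10 min RT; luminescence readout. qHTS format.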
SMN2 splice up – increases expression of the SMN2 splice variant. hit rate 2.8% among 210,000. Potency, µM (top dose mostly 46.1 µM), most hits filed as activators. HEK293 SMN2-luciferase splicing reporter, luminescence, 30-36 h; note: nearly all actives have a fitted effect of over 55% in size
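HEK293 cells carry an SMN2 minigene-luciferase reporter in which exon 7 inclusion puts luciferase in frame. Cells were seeded at 2000 cells/well, attached for 10-12 hours, then exposed to compounds for 30-36 hours at 37C before ONE-Glo luminescence.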
Large screens that a line does not name were inactive; ! = not active in a repeat. Only some compounds are listed: those with a hit (about 7.3% of all), similar ones and a draw of the others. Calls come from the whole dose curve; as a rule, active = well fitted curve in the direction sought with a large enough effect; inconclusive = small, poorly fitted or top-dose-only effect, or another doubt; inactive = no such curve, though single readings can be large; an effect the other way counts as inactive or inconclusive.

CCOC(=O)c1ccc(NC(=O)C2C3CCCCC32)cc1 (stereo unspecified)	Rab9 prom act inconclusive, FLuc counter 15µM, NPC1 promoter act inconclusive (no result: Luc counter, SMN2 splice up)
c1ccc(-c2ccc(-n3ccnc3)cc2)cc1	FLuc counter 24µM (no result: Luc counter, SMN2 splice up)
O=C(c1csc(Nc2cccc3ccccc23)n1)N1CCCC1	none (no result: Luc counter, SMN2 splice up)
COc1ccc(C2C(C(N)=O)=C(C)Nc3nc(-c4ccccc4)nn32)cc1OC (stereo unspecified)	none
COc1ccc(Nc2nn(-c3ccc(OC(F)(F)F)cc3)nc2C(C)=O)cc1	none (no result: Rab9 prom act, Luc counter, NPC1 promoter act)
CCOC(=O)c1sc(NC(=O)C2CCC2)cc1C	Rab9 prom act inconclusive, FLuc counter 12µM, NPC1 promoter act inconclusive, SMN2 splice up 16µM
CC/C(C)=N\Nc1nc(-c2cc3cc(OC)ccc3oc2=O)cs1	Rab9 prom act inconclusive, FLuc counter 17µM, NPC1 promoter act inconclusive (no result: Luc counter, SMN2 splice up)
C/C(Cl)=C/CSc1nn2c(=O)c3ccccc3nc2s1	Rab9 prom act inconclusive, FLuc counter 12µM, NPC1 promoter act inconclusive
CCc1ccc(CNCc2c(C(=O)O)n(Cc3cccc(F)c3)c3cc(OC)ccc23)cc1	none (no result: Rab9 prom act, Luc counter, NPC1 promoter act, SMN2 splice up)
CCCc1cc(C(=O)NC2CCCC2)no1	Rab9 prom act inconclusive, FLuc counter inconclusive, NPC1 promoter act inconclusive, SMN2 splice up 13µM
Cc1ccc(Nc2nc3c(s2)CCC3)c(C)c1	Rab9 prom act inconclusive, FLuc counter 7.6µM, NPC1 promoter act inconclusive, SMN2 splice up 13µM
Cc1ccccc1C(=O)Nc1nc2nc(C)c(C)c(=O)n2[nH]1	none (no result: Rab9 prom act, Luc counter, NPC1 promoter act)
O=C(NCCC1=CCCCC1)c1ccc([N+](=O)[O-])cc1	Rab9 prom act 0.63µM, FLuc counter 5.4µM, NPC1 promoter act 1.1µM, SMN2 splice up 2.8µM
CCn1c(=O)c2cc(C(=O)N3CCN(C)CC3)sc2c2ccccc21	none
O=C(/C=C/c1ccccc1)c1ccc2c3c(cccc13)CC2	FLuc counter 12µM (no result: Luc counter, SMN2 splice up)
CC1CN(C2=NC(=O)/C(=C3/C(=O)N(Cc4ccc(F)cc4)c4ccccc43)S2)CC(C)O1 (stereo unspecified)	FLuc counter inconclusive (no result: Luc counter, SMN2 splice up)
COc1ccc(C2C(C(N)=O)=C(C)Nc3nc(-c4cccc(Cl)c4)nn32)cc1OC (stereo unspecified)	SMN2 splice up 18µM
Cc1ccc(-c2nnc(SCC(=O)NC(C)(C)C)nc2-c2ccc(C)cc2)cc1	none (no result: Rab9 prom act, Luc counter, NPC1 promoter act, SMN2 splice up)
CCOC(=O)C1=C(c2ccccc2)NC(=O)NC1c1cc(Cl)c(O)c(OC)c1 (stereo unspecified)	none
CC(C)(C)OC(=O)N1Cc2ccccc2C[C@H]1C(=O)NCC(=O)Nc1ccc2c(c1)OCCO2	FLuc counter 21µM (no result: Luc counter, SMN2 splice up)
Cc1ccc(-c2nnc(Nc3cccc(O)c3)c3ccccc23)cc1S(=O)(=O)N1CCCCC1	none (no result: Rab9 prom act, Luc counter, NPC1 promoter act)
Cc1nn2c(=O)c3c4c(sc3nc2n1-c1ccccc1)COC(C)(C)C4	none (no result: Luc counter, SMN2 splice up)
Cc1ccc(-n2ncc3c2ncn2c(C)nnc32)cc1C	Rab9 prom act 2µM, FLuc counter 5.4µM, NPC1 promoter act 2.5µM, SMN2 splice up inconclusive
CCOC(=O)c1sc(NC(=O)c2ccc(C)s2)cc1C	Rab9 prom act 1.1µM, FLuc counter 0.85µM, NPC1 promoter act inconclusive, SMN2 splice up 22µM
CC(=O)Nc1ccc(NC(=O)Nc2cccc(Cl)c2)cc1	FLuc counter inconclusive (no result: Luc counter, SMN2 splice up)
Cc1cccc(-c2cc3nc(C)cc(NCCCN(C)C)n3n2)c1	none
CC(=O)N(/N=C1\Sc2ccccc2C1=O)c1ccc(C)cc1C	FLuc counter 17µM, NPC1 promoter act inconclusive
Cc1ccc(CNC(=O)CN2C(=O)C3(SCC(=O)N3c3ccc(F)c(F)c3)c3ccccc32)cc1 (stereo unspecified)	none (no result: Rab9 prom act, Luc counter, NPC1 promoter act, SMN2 splice up)
O=C(CCc1nnc(-c2ccc(-c3ccccc3)cc2)o1)NCCc1ccccn1	FLuc counter 19µM (no result: SMN2 splice up)
CC1=C(c2ccc(C(C)C)cc2)S(=O)(=O)N=C1N1CCC(C(=O)NCc2ccc(C)o2)CC1	none (no result: Rab9 prom act, Luc counter, NPC1 promoter act, SMN2 splice up)
CC(C)CC(=O)Nc1nnc(S(=O)(=O)N(C)Cc2ccc(Cl)cc2)s1	none (no result: Rab9 prom act, Luc counter, NPC1 promoter act, SMN2 splice up)
O=C(NCCc1ccc(F)cc1)c1ccc([N+](=O)[O-])cc1	Rab9 prom act 3.2µM, FLuc counter 15µM, NPC1 promoter act 2.5µM, SMN2 splice up 11µM
O=C(CSc1ncc(S(=O)(=O)c2ccc(Cl)cc2)c(=O)[nH]1)Nc1ccc2c(c1)OCCO2	FLuc counter 12µM (no result: Rab9 prom act, Luc counter, NPC1 promoter act)
O=C(CSc1nc(O)c(C/C=C/c2ccccc2)c(=O)[nH]1)Nc1cccc(F)c1	FLuc counter 11µM (no result: Rab9 prom act, Luc counter, NPC1 promoter act)
Cc1nn(C)c2c1c(-c1ccccc1)cc(=O)n2Cc1c(F)cccc1Cl	none (no result: Rab9 prom act, Luc counter, NPC1 promoter act, SMN2 splice up)
